Results as given in PubChem BioAssay AID720519 (National Center for Advancing Translational Sciences (NCATS), 2013).
Records with an inconclusive call do not appear. Calls of active or inactive are those of the source. Calls come from the whole dose curve; as a rule, active = well fitted activation curve with a large enough effect; inconclusive = small, poorly fitted or top-dose-only effect; inactive = flat fitted curve, though single readings scatter.

assay: qHTS for Inhibitors of Cell Surface uPA Generation: Confirmatory Assay for Cherry-picked Compounds; conditions: cell surface uPA activity generation, qHTS confirmation; series mostly up to 115 µM
How it was run: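 RAW 264.7 cells at 4000/well, incubated overnight, then treated with compounds. After 24 h at 37 C, viability was read by ATPlite luminescence. An increase in signal indicates blocked uPA-dependent LF entry.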

Potency, inactive:
COc1ccc(-n2nnnc2SCC(=O)Nc2nnc(C)s2)cc1
CCC1=NN(C(=O)C(=O)Nc2ccc(OC)cc2)C(O)(C(F)(F)F)C1 (configuration not stated)
COc1ccc(C(=O)c2sc(Nc3ccccc3)nc2N)cc1
O=C(CN1C(=O)CSCC1=O)NCc1ccc(F)cc1
Cc1ccnc(NS(=O)(=O)c2ccc(NC(=O)C3C4C=CC(C4)C3C(=O)O)cc2)n1 (configuration not stated)
COc1ccc(CCNC(=O)CSc2nc(N)c3c(C)c(C)oc3n2)cc1OC
CC(=O)N1CCN(C(=O)CSc2cc(C)c(Br)cc2C)CC1
COc1ccc(C(C)=O)cc1CSC(=N)N
Cc1ccc(C)c(N2N=C(C(=O)N(CC(C)C)c3c(N)n(Cc4ccccc4)c(=O)[nH]c3=O)CCC2=O)c1
COc1ccc(CCN=c2c([N+](=O)[O-])nn(-c3cccc(C)c3)n2O)cc1OC
CCC(C)NC(=O)c1ccc2nc(-c3ccc(OC)c(OC)c3)c(-c3ccc(OC)c(OC)c3)nc2c1 (configuration not stated)
Cc1ccc(S(=O)(=O)N2CCC(C)CC2)cc1
C[C@@H]1O[C@@H](O[C@@H]2C(=O)c3c(O)cc(O)cc3O[C@H]2c2ccc(O)c(O)c2)[C@H](O)[C@H](O)[C@H]1O
O=c1[nH]c2c(s1)C(c1ccc(O)cc1)C1C3CCC(C3)C1S2 (configuration not stated)
O=C(NC1CCCCC1)C(c1ccco1)N(C(=O)c1csnn1)c1cccc(Cl)c1 (configuration not stated)
O=C(CCCOc1ccc(Cl)cc1Cl)NCc1ccncc1
Cn1c(=O)c(=O)n(C)c2cc(S(=O)(=O)CCC(=O)Nc3ccc(F)cc3)ccc21
